According to PubChem BioAssay (NCATS):
Inconclusive results are not listed. Calls of active or inactive are those of the source. Unless noted, how the calls were made is not given here.

What was measured:
[1] = qHTS profiling of the MIPE4 collection as inhibitors of Plasmodium falciparum (DD2) proliferation (Rep 2) (AID 743346); conditions: P. falciparum Dd2 in erythrocytes, SYBR Green DNA, 72 h; at 28.5 µM unless noted
Outline: (§1)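 Erythrocytes infected with P. falciparum (0.3% parasitemia, 2.5% hematocrit) incubated with compounds 72 h at 37 C, 5% CO2. Lysis with saponin/Triton buffer containing SYBR Green I, overnight at room temperature in the dark; DNA fluorescence (485/535 nm) normalised to 0.29 uM artemisinin and DMSO.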

[2] = qHTS profiling of the MIPE4 collection as inhibitors of Plasmodium falciparum (HB3) proliferation (AID 743347);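 further: plate controls were DMSO vehicle wells for no effect and artemisinin wells for full effect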; conditions: P. falciparum HB3 in erythrocytes, SYBR Green DNA, 72 h; at 28.5 µM unless noted
Outline: as §1

[3] = High-throughput drug toxicity screening in the BPDCN cell line Gen2.2 (AID 1224824); conditions: Gen2.2 BPDCN cells; at 45.8 µM (top of the series) unless noted;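 further: cells exposed to compounds for 48 h before reading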
Outline: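 Gen2.2 cells, 500 per well in phenol red-free RPMI with 10% FBS, exposed to compounds 48 h at 37 C, 5% CO2; viability by CellTiter-Glo luminescence. Percent activity scaled to DMSO (100%) and 9.2 uM bortezomib final (0%).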

[4] = High-throughput drug toxicity screening in the BPDCN cell line Cal-1 (AID 1224825); conditions: Cal-1 BPDCN cell viability, qHTS; at 45.8 µM (top of the series) unless noted
Outline: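 500 Cal-1 cells/well, RPMI + glutamine + 10% FBS (phenol red-free); cpd added by pin tool; 48 h, 37C, 5% CO2; CTG 15 min RT, lumi read. Normalised: DMSO 100%, bortezomib 9.2 uM 0%.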

[5] = qHTS assay for measurement of the activity of small molecule inhibitors on Zika virus induced Caspase-3 activity in human astrocytoma cells (AID 1224859; active means well fitted inhibition curve with a large enough effect;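 further: plate controls were ZIKV-infected untreated cells for no effect and uninfected cells for full effect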)
Outline: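 Percent inhibition of virus-induced caspase-3/7 signal is calculated against uninfected and ZIKV-infected control cells. Cells are SNB-19, infected at 2 FFU/cell for 6 h after 1 h compound exposure.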

[6] = qHTS Screen of the MIPE 4.0 Collection Against Ewings Sarcoma (EW8) (AID 1259255; active means well fitted inhibition curve with a large enough effect; further: nearly all actives have a fitted effect of over 35% in size; further: potency means the concentration at half of the fitted maximal effect;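 on viability: 100% = DMSO-treated cells and 0% = medium-only wells without cells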)
Outline: (§2)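 Cells plated in serum-containing RPMI (5% FBS) and treated with compound dilutions for 48 h. Readout luminescent viability; normalization relied on vehicle (no inhibition) and media-only columns (full inhibition).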

[7] = qHTS Screen of the MIPE 4.0 Collection Against Ewings Sarcoma (TC32) (AID 1259256; active means well fitted inhibition curve with a large enough effect; further: nearly all actives have a fitted effect of over 45% in size; further: potency means the concentration at half of the fitted maximal effect)
Outline: as §2

[8] = qHTS Screen of the MIPE 4.0 Collection Against Ewings Sarcoma (RDES) (AID 1259252; active means well fitted inhibition curve with a large enough effect; further: nearly all actives have a fitted effect of over 35% in size; further: potency means the concentration at half of the fitted maximal effect)
Outline: as §2

[9] = qHTS Screen of the MIPE 4.0 Collection Against Ewings Sarcoma (TC71) (AID 1259253; active means well fitted inhibition curve with a large enough effect; further: nearly all actives have a fitted effect of over 40% in size; further: potency means the concentration at half of the fitted maximal effect)
Outline: as §2

[10] = qHTS assay for measurement of the activity of small molecule inhibitors on Zika virus induced Caspase-3 activity in human iPSC derived neural progenitor cells (hNPCs) (AID 1224857; active means well fitted inhibition curve with a large enough effect; further: % of control where 0% means no effect; nearly all actives have a fitted effect of over 65% in size)
Outline: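 Cells were plated at 350 per well and grown 16 to 20 hours. Compound pretreatment lasted one hour, after which ZIKV (2 FFU/cell) was added for 6 hours. Percent inhibition was normalized between uninfected and infected controls.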

| Compound | parasite growth, % of control (lower = inhibition) [1] [%] | growth, % of control [2] [%] | cell viability, % of control (lower = more cytotoxic) [3] [%] | viability (% of control) [4] [%] | Potency [5] | Potency [6] | Potency [7] | Potency [8] | Potency [9] | Potency [10] |
| --- | --- | --- | --- | --- | --- | --- | --- | --- | --- | --- |
| CCCCCCCCCCCC1=C(O)C(=O)C=C(O)C1=O | 16.4 | 27.2 | 52.7 | 15.1 | inactive | inactive | 23.5 µM (active) | – | – | – |
| C=C1C(=O)OC2C=C(C)CCC=C(C)CCC12 (stereo not given) | 108 | 559 | 10.5 | 11.5 | inactive | 23.5 µM (active) | 20.9 µM (active) | – | – | – |
| CCCCCNC(=O)N1CCC(CN(Cc2ccc(Cl)cc2)Cc2ccc([N+](=O)[O-])s2)C1 (stereo not given) | 30.3 | 55.8 | 15.7 | 44.4 | inactive | – | – | 20.9 µM (active) | – | – |
| C[C@]12CCC3c4ccc(O)cc4CCC3C1CCC2=O (stereo not given in full) | 54.3 | 66.9 | 54 | 62.5 | inactive | – | 6.62 µM (active) | – | 14.8 µM (active) | – |
| N[C@H](CSC(c1ccccc1)(c1ccccc1)c1ccccc1)C(=O)O | 16.2 | 4.68 | 68.6 | 12 | inactive | – | inactive | – | – | – |
| CNC(=O)c1ccc2cc(C3(O)CCn4cncc43)ccc2c1 (stereo not given) | 74.8 | 55 | 82.2 | 94.8 | inactive | inactive | – | – | – | – |
| COc1cccc2c1CCCC2CCCN1CCN(C2CCCCC2)CC1 (stereo not given) | – | 5.02 | 165 | 11.1 | – | – | – | – | – | inactive |
| CC[C@]1(O)C[C@@H]2CN(CCc3c([nH]c4ccccc34)[C@@](C(=O)OC)(c3cc4c(cc3OC)N(C=O)[C@@H]3C45CCN4CC=C[C@](CC)([C@H]45)[C@@H](OC(C)=O)[C@]3(O)C(=O)OC)C2)C1 (stereo not given in full) | 16.2 | 3.8 | 15 | 51.8 | inactive | – | inactive | 16.6 µM (active) | – | – |
| CC(=O)Oc1cc2c(s1)CCN(C(C(=O)C1CC1)c1ccccc1F)C2 (stereo not given) | 40.2 | 57.5 | 15.7 | 18.3 | inactive | 3.72 µM (active) | 2.96 µM (active) | 2.35 µM (active) | – | – |
| OC[C@H]1O[C@@H](Oc2cc(O)cc(C=Cc3ccc(O)cc3)c2)[C@H](O)[C@@H](O)[C@H]1O | 77.5 | 83.3 | 71.3 | 60.5 | inactive | – | – | – | – | – |
| Cc1cccc(Nc2nc(-c3ccncc3)cs2)c1 | 42.6 | 17.7 | 75.6 | 82.9 | inactive | – | – | – | – | – |
| CC(C)n1nc(-c2ccc3oc(N)nc3c2)c2c(N)ncnc21 | 6.88 | 4.46 | 1.63 | 8.31 | inactive | – | – | – | – | – |
| O=C1c2c(O)cc(O)cc2O[C@H](c2cc(O)c(O)c(O)c2)[C@H]1O | 78.7 | 102 | 112 | 123 | inactive | – | inactive | – | – | – |
| COCCOC(=O)C1=C(C)NC2=C(C(=O)CC(c3ccccc3OC)C2)C1c1cccc(O)c1 (stereo not given) | 51.8 | 17.6 | 4.78 | 5.74 | inactive | – | – | – | – | – |
| COc1ccc(-c2coc3cc(O)cc(O)c3c2=O)cc1 | 46.3 | 15.1 | 308 | 86.9 | – | inactive | inactive | – | inactive | – |
| CS(=O)(=O)N(Cc1ccco1)CC(O)Cn1c2ccccc2c2ccccc21 (stereo not given) | 58.2 | 16.4 | 75.4 | 65.5 | inactive | – | – | – | – | – |
| N#CC(=C(N)Sc1ccccc1N)C(C#N)=C(N)Sc1ccccc1N | 10.6 | 5.29 | 16.6 | 12.1 | inactive | – | – | – | – | – |
| O=C(NC1CCOCC1)c1ccc(-c2cc(-c3cn[nH]c3-c3ccccn3)ccn2)cc1 | 40.9 | 47.3 | 724 | 131 | – | inactive | inactive | – | – | – |
| O=c1c(-c2ccc(O)cc2)coc2cc(O[C@@H]3O[C@H](CO)[C@H](O)[C@H](O)[C@H]3O)ccc12 | 85.3 | 104 | 101 | 99.8 | – | inactive | inactive | – | – | – |
| O=c1c(-c2ccc(O)cc2)coc2cc(OC3O[C@H](CO)[C@H](O)[C@H](O)[C@H]3O)cc(O)c12 (stereo not given in full) | – | 54 | 74.8 | 37.3 | – | 18.7 µM (active) | 10.5 µM (active) | 3.72 µM (active) | 7.43 µM (active) | – |
| CO[C@H]1C(=O)[C@]2(C)[C@@H](OC)C[C@H]3OC[C@@]3(OC(C)=O)[C@H]2[C@H](OC(=O)c2ccccc2)[C@]2(O)C[C@H](OC(=O)[C@H](O)[C@@H](NC(=O)OC(C)(C)C)c3ccccc3)C(C)=C1C2(C)C | 21.2 | 3.01 | 28.9 | 13 | – | inactive | inactive | inactive | – | – |
| CO[C@H]1C=CO[C@@]2(C)Oc3c(C)c(O)c4c(O)c(c5c(c4c3C2=O)NC2(CCN(CC(C)C)CC2)N=5)=NC(=O)C(C)=CC=C[C@H](C)[C@H](O)[C@@H](C)[C@@H](O)[C@@H](C)[C@H](OC(C)=O)[C@H]1C | 12.8 | 5.92 | 106 | 97.3 | inactive | – | inactive | – | – | – |
| C[C@H](NC(=O)c1sccc1OCc1ccc(Cl)cc1)c1ccccc1 | 10.7 | 3.82 | 181 | 45.5 | inactive | – | – | – | – | – |
| O=C1C(Cl)=C(NCCN2CCOCC2)C(=O)c2ncccc21 | 16 | 10.3 | 2.36 | 0.784 | – | 3.72 µM (active) | 2.64 µM (active) | 8.33 µM (active) | – | – |
